# KB-V1 MDR tox = qHTS assay for MDR1-selective chemotherapeutics: Primary screen using the drug-selected MDR subline cells KB-V1 | KB-V1 MDR cells viability, CellTiter-Glo, 72 h | 400,000 tested, 3.4% active | Potency, µM (series often up to 46.1 µM), actives largely listed as cytotoxic | AID 1347076, 2019; also: % is scaled to controls: 0 for no effect and ±100 for the full control effect; nearly all actives have a fitted effect of over 60% in size
#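 In this primary screen, KB-V1 cells overexpressing P-gp are incubated with library compounds (lowest to highest concentration) for 72 h at 37 degrees C before a luminescent ATP viability read.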
# SW480 rerep = A quantitative high throughput screen for small molecules that induce DNA re-replication in SW480 colon adenocarcinoma cells. Potency, µM (top dose mostly 46.1 µM), inactives show at the highest dose re-replication activation, most hits filed as activators. SW480 DNA re-replication, Hoechst DNA content imaging, 48 h. 340,000 tested, 1.8% active; also: % of control where 0% means no effect; nearly all actives have a fitted effect of over 55% in size
#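 DNA re-replication was detected as more nuclei of elevated Hoechst intensity after 48 hr exposure to compound (23 nL pinned per well of 250 cells).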
# KB-3-1 tox = qHTS assay for MDR1-selective chemotherapeutics: Primary screen using the parental adenocarcinoma cell KB-3-1; Potency, µM (highest dose often 46.1 µM), usual class: cytotoxic; 400,000 tested, 1.4% active; AID 1347075, 2019; KB-3-1 viability, CellTiter-Glo ATP luminescence, 72 h; also: % is scaled to controls: 0 for no effect and ±100 for the full control effect; nearly all actives have a fitted effect of over 60% in size
#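 72 h, 37 °C compound treatment of KB-3-1 parental cells; CellTiter-Glo added, 10 min, luminescence read. Data corrected against DMSO-only plates and normalized before curve fitting.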
# HT1080 IDH1KD tx = qHTS for induction of synthetic lethality in tumor cells producing 2HG: qHTS for the HT-1080-IDH1KD cell line | 360,000 tested, 2% active | Potency, µM (top dose mostly 46.1 µM), for inactives: top-dose activity, negative = toxicity, hits mostly cytotoxic | AID 686971, 2013 | HT-1080 IDH1 knockdown viability, ATP luminescence, 48 h;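 also: 0% = DMSO wells and -100% = cell-free medium wells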
#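 Assay cells: HT-1080 with IDH1 knockdown, 750 per well, RPMI/5% FBS. Exposure: 48 h at 37 °C following 2 h pre-incubation. Read: CellTiter-Glo luminescence; fitted concentration-response, curve class assigned.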
# HT1080-NT tox = qHTS for induction of synthetic lethality in tumor cells producing 2HG: qHTS for the HT-1080-NT fibrosarcoma cell line | HT-1080-NT fibrosarcoma viability, CellTiter-Glo ATP luminescence, 48 h | Potency, µM (highest dose often 46.1 µM), for the others: at the highest dose activity, negative = less viability, hits mostly cytotoxic | 360,000 tested, 1.6% active;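 also: NT is the 2HG producing partner of a matched IDH1 knockdown line; 0% = DMSO-treated cells and -100% = media-only wells without cells; nearly all actives have a fitted effect of over 55% in size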
#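 Compounds were tested in concentration-response format on HT-1080-NT cells for 48 hours at 37 degrees C. Cell viability came from CellTiter-Glo luminescence; curves were classified by r2, response magnitude and activity.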
# MCF10A rerep = A quantitative high throughput screen for small molecules that induce DNA re-replication in MCF 10a normal breast cells; MCF 10A DNA re-replication, Hoechst nuclear intensity, 48 h; AID 624296, 2012; 350,000 tested, 2.9% active; Potency, µM (doses to about 46.1 µM), without a hit: at the highest dose activity, positive = re-replication, hits mostly activators; also: % of control where 0% means no effect; nearly all actives have a fitted effect of over 50% in size
# Active calls of the source: *; i = inactive; ? = inconclusive; · = not tested or not shown; ! = a repeat was not active; [ ] = dose if it differs, or a comment. An excerpt weighted towards active compounds, which were near 8% of everything screened. Calls follow the shape of the dose curve; as a rule, active = well fitted curve in the direction sought with a large enough effect; inconclusive = small, poorly fitted or top-dose-only effect, or another doubt; inactive = no such curve, though single readings can be large; an effect the other way counts as inactive or inconclusive. Potency is read from the fitted curve at half-maximal effect.
SMILES,KB-V1 MDR tox,SW480 rerep,KB-3-1 tox,HT1080 IDH1KD tx,HT1080-NT tox,MCF10A rerep
COc1ccc(C2CC(=O)c3cc(-c4nc(-c5cccc([N+](=O)[O-])c5)cs4)c(=O)n(-c4ccc(C)c(C)c4)c3C2)cc1 (stereo not given),i,·,i,·,·,·
CC(C)(Oc1ccc(Br)cc1)C(=O)N1CCc2ccccc21,21µM*,-6%,i,-19%,11%,?
CN(C)CCN(C(=O)c1ccc(S(=O)(=O)N2CCCC2)cc1)c1nc2ccc(Br)cc2s1,i,-5%,i,?,?,8%
O=[N+]([O-])c1cccc(-c2cn3nc(-c4ccccc4)c(-c4ccccc4)nc3n2)c1,i,5.8µM*,i,2%,9%,?
COc1ccc(Nc2cnn(-c3nc4ccccc4s3)c(=O)c2Cl)cc1,21µM*,10%,?,?,?,?
COc1ccc(S(=O)(=O)N(C)C[C@H]2Oc3ccc(NS(=O)(=O)c4cccs4)cc3C(=O)N([C@H](C)CO)C[C@@H]2C)cc1,i,?,i,5%,7%,3.3µM*
O=C(N/N=C/c1ccc[nH]1)c1cc(-c2cccs2)nc2ccccc12,?,10%,?,?,?,11%
Cc1cc(/C=N/NC(=O)c2cc3ccccc3o2)c(C)n1C,i,19%,i,-17%,-17%,24%
CCCCc1cc(=O)oc2cc(OCc3cc(OC)c(OC)c(OC)c3)c(Cl)cc12,i,27%,i,-23%,-29%,10µM*
c1cc2c3c(cccc3c1)C(N1CCCCCC1)=N2,i,-1%,i,-3%,0%,-8%
Cc1cc(Br)c(S(=O)(=O)n2nnc3ccccc32)cc1C,i,?,i,4%[9.24 µM],0%,10µM*
Cc1cc(C)cc(Nc2nc3ccccc3c(=O)[nH]2)c1,?,?,i,-10%,14%,?
O=C(NCC(c1cccnc1)N1CCN(c2ccccc2)CC1)C1CCCCC1 (stereo not given),21µM*,1%,i,-3%,0%,-7%
COc1ccc(C(=O)NC(=S)N2CCCCC2)cc1,i,?,i,0.79µM*,0.56µM*,6%
O=C1c2ccccc2C(=O)N1c1nc(-c2ccc(Cl)cc2)cs1,i,·,i,·,·,·
Cc1ccc(S(=O)(=O)N2CCC(=O)N([C@H](COCc3ccc(C(F)(F)F)cc3)Cc3ccccc3)CC2)cc1,i,·,?,4%,3%,·
COC(=O)C(=Cc1ccccc1[N+](=O)[O-])C(=O)OC,i,?,i,0%,?,23µM*
Cc1ccc(NC(=O)c2ccccc2OCC(=O)Nc2ccccc2F)cc1S(=O)(=O)N(C)C,?,-8%,5.2µM*,?,-24%,9%
CCOC(=O)c1c(CN2CCCCC2)oc2ccc(OC)cc12,9.2µM*!,-3%,i,-15%,-5%,20%
COc1ccc(/C=C/C(=O)c2ccc(Cl)s2)cc1O,?,?,?,-14%,-8%,?
COc1cccc(C(=O)N/N=C(/CCC(=O)O)c2ccccc2)c1,i,-2%,i,17%,14%,-9%
CCOC(=O)NC(=O)CSc1nnnn1-c1ccc(C)cc1,i,-9%,i,2%,11%,0%
Cn1c(=O)c2cc(NC(=O)Nc3cccnc3)ccc2n1-c1ccc(C(C)(C)C)cc1,i,·,?,?,21µM*,·
Cc1ccc(N2CCN(C(=O)c3cn(C)c4ccc(S(=O)(=O)N(C)C)cc4c3=O)CC2C)cc1 (stereo not given),i,·,i,·,·,·
CSc1ccc(C(c2c(C(=O)O)[nH]c3ccccc23)c2c(C(=O)O)[nH]c3ccccc23)cc1,i,?,i,-6%,-5%,21µM*
SMILES,KB-V1 MDR tox,SW480 rerep,KB-3-1 tox,HT1080 IDH1KD tx,HT1080-NT tox,MCF10A rerep
COc1ccc(Cl)cc1S(=O)(=O)N1CCCC(C(=O)NCc2ccccc2)C1 (stereo not given),·,21%,·,-17%,-6%,10%
O=C(O)c1cccc(COc2ccc3c(c2)CCC3)c1,i,-124%,i,-3%,-10%,-1%
O=C(N/N=C/c1cccnc1)c1cc(-c2cccs2)nc2ccccc12,?,?,16µM*,?,?,?
O=C(O)C1C2CCC(C2)C1C(=O)NCCC1=CCCCC1 (stereo not given),i,0.52µM*,i,-3%,-5%,-4%
CN(C)/C=C/C(=O)c1cnc(-c2cccc(Cl)c2)s1,i,-1%,i,-3%,-5%,0.65µM*
COc1cccc(N2CCN(C3C4CC5CC(C4)CC3C5)CC2)c1 (stereo not given),?,-4%,i,4%,-5%,?
CCCCCCCCCCCCCCCC[n+]1cccc(C(=O)N(CC)CC)c1,i,21µM*,13µM*!,21µM*!,?,?
Cc1ccc2ccc(C(Nc3ccccc3)c3ccc(C(C)C)cc3)c(O)c2n1 (stereo not given),?,·,15µM*,?,?,·
COC(=O)[C@@]1(Cc2ccccc2)[C@H]2C(=O)N(C)C(=O)[C@H]2[C@H]2CN=C(SCc3ccc(C#N)cc3)N21,i,3.7µM*,i,5%,6%,-15%
O=c1[nH]c(=O)n(Cc2ccco2)c2c1C(C(F)(F)F)(C(F)(F)F)N=C(CCC1CCCCC1)N2,i,3%,i,-6%,0%,2%
COc1ccc(CCNC(=O)COc2ccc(S(=O)(=O)NC(C)C)cc2Cl)cc1OC,i,-19%,i,11µM*,?,?
O=C(CCNS(=O)(=O)c1ccc(Cl)cc1)N1CCN(c2ncccn2)CC1,?,-3%,?,0%,4%,6%
O=C(CC1Nc2ccccc2NC1=O)NC1CCCCC1 (stereo not given),?,-7%,i,8%,-2%,1%
Cc1ccc(/C=N/NC(=O)CCCOc2ccc(Cl)cc2Cl)cc1,?,?,?,15µM*,15µM*,15µM*
Cc1c(NC(=O)/C(C#N)=C/c2ccc(-c3ccc(Cl)cc3)o2)c(=O)n(-c2ccccc2)n1C,?,15%,i,-17%,-1%,-1%
Cn1c(=O)c(=O)n(C)c2cc(S(=O)(=O)N3CCC(Cc4ccccc4)CC3)ccc21,i,-3%,i,0%,0%,8%
COc1ccc(CC(=O)OC(C)C(=O)c2ccc(C)cc2)cc1 (stereo not given),i,18%,i,13%,-8%,1%

# Screening data (PubChem BioAssay)
